Assay outcomes: PubChem, The Scripps Research Institute Molecular Screening Center
An excerpt weighted towards active compounds, which were near 5.7% of everything screened.
AHR act: activates the human aryl hydrocarbon receptor; P35869; hit rate 2.5% among 320,000; activation, % at 5 µM; AHR-responsive luciferase reporter cells, luminescence; in the data active means activation above about 47%
DAX1 inh-1: inhibitors of DAX1 repression of SF-1 activated StAR promoter; HEK293T StAR-luciferase reporter, SF-1/DAX-1 repression relief; inhibition, % at 6.8 µM; hit rate 1.1% among 370,000; AID 652010;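 active means inhibition above the mean over all tested compounds plus 3 SD, cut at about 3.6% in these data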;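 further: higher inhibition means more luminescence from relief of DAX-1 repression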
hcDAF12 agonist: H. contortus DAF-12 activation, primary screen; HEK293 hcDAF-12 lit1-tk-luc reporter, luminescence; 0% DMSO, 100% Δ7-dafachronic acid; activation, % at 6.8 µM; hit rate 1.4% among 370,000; AID 652067;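 active means activation above the mean of all tested compounds plus 3 SD, cut at about 5.5% in these data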
hgDAF12 agonist: agonists of H. glycines DAF-12 nuclear receptor | activation, % at 6.8 µM | hit rate 1.8% among 370,000 | HEK293 GAL4-hgDAF12 UAS-luciferase reporter, agonist luminescence; normalized to butyrate control;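 active means activation above a cutoff set at the mean of all screened compounds plus 3 SD, cut at about 10% in these data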
ssDAF12 agonist: activators of S. stercoralis DAF-12 nuclear receptor; hit rate 1% among 370,000; HEK293 ssDAF-12/GRIP1 lit1-tk-luc reporter, luminescence; % of 3 µM dafachronic acid response; activation, % at 6.8 µM;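 active means activation above the mean over all tested compounds plus 3 SD, cut at about 0.9% in these data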
DAX1 inh-2: inhibits human nuclear receptor DAX1 | P51843 | hit rate 0.99% among 340,000 | HEK293 Gal4-DAX1 luciferase reporter, luminescence | inhibition, % at 6.75 µM;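 active means inhibition above the mean over all tested compounds plus 3 SD, cut at about 4.2% in these data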;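 further: inhibition shows as a rise in luminescence from relieved DAX1 repression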
Target sequence (P51843 207-470 limits assumed): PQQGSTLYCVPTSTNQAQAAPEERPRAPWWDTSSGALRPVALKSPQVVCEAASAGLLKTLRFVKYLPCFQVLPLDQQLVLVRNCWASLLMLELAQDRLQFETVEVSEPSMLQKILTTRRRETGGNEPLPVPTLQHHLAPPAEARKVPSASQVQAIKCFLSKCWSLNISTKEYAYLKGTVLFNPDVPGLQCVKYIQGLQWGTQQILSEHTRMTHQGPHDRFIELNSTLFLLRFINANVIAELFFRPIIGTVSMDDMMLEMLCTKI
hgDAF12 conf: confirmation of H. glycines DAF-12 agonists; HEK293 GAL4-hgDAF12 luciferase reporter, agonist mode; percent of butyrate response; activation, % at 6.8 µM; AID 743050; hit rate 80% among 3,300; shares compounds with hgDAF12 agonist;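 active means mean activation over triplicate wells above the hit cutoff derived from the earlier primary screen, cut at about 11% in these data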
LXR ag 2: activates human LXR-beta, counter-screen for DAF-12 agonists. shares compounds with hgDAF12 agonist. HEK293 Gal4-LXR luciferase reporter, 24 h. activation, % at 6.8 µM. 3,300 tested, under 10 active. AID 743051;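 active means mean activation of the triplicate above a set limit carried over from the primary screen, none filed active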
Hits are given with their value.

`CC1CCc2c(C(=O)NCc3ccccn3)csc2C1` (stereo not given) gave AHR act inactive, DAX1 inh-1 inactive, hcDAF12 agonist inactive, hgDAF12 agonist 17.0, ssDAF12 agonist inactive, DAX1 inh-2 inactive, hgDAF12 conf inactive and LXR ag 2 inactive.
Screening Cc1ccc(C(=O)OCC(=O)Nc2nc(-c3ccccc3)cs2)cc1NC(=O)c1ccco1 returned AHR act inactive, DAX1 inh-1 inactive, hcDAF12 agonist inactive, hgDAF12 agonist inactive, ssDAF12 agonist inactive and DAX1 inh-2 inactive.
For O=C(c1ccc(S(=O)(=O)N2CCCCC2)cc1)N1CCCC(C(F)(F)F)C1 (stereo not given) the results were AHR act inactive, DAX1 inh-1 inactive, hcDAF12 agonist inactive, hgDAF12 agonist inactive, ssDAF12 agonist inactive and DAX1 inh-2 inactive.
Cc1ccnc(NC(=O)c2cccc3ccccc23)c1 was read as AHR act inactive, DAX1 inh-1 inactive, hcDAF12 agonist inactive, hgDAF12 agonist inactive, ssDAF12 agonist inactive and DAX1 inh-2 inactive.
Screening COc1ccc2c(CC(=O)Nc3ncc(C)s3)coc2c1 returned AHR act inactive, DAX1 inh-1 inactive, hcDAF12 agonist inactive, hgDAF12 agonist 18.4, ssDAF12 agonist inactive, DAX1 inh-2 inactive, hgDAF12 conf 18.0 and LXR ag 2 inactive.
For Cc1ccc(NC2=Nc3ccccc3CC2)cc1 the results were AHR act inactive, DAX1 inh-1 inactive, hcDAF12 agonist 6.3, hgDAF12 agonist 13.7, ssDAF12 agonist inactive, DAX1 inh-2 inactive, hgDAF12 conf 17.2 and LXR ag 2 inactive.
Screening C(=N\N=C\c1cccs1)/c1cccs1 returned AHR act inactive, DAX1 inh-1 3.9, hcDAF12 agonist inactive, hgDAF12 agonist 14, ssDAF12 agonist inactive, DAX1 inh-2 inactive, hgDAF12 conf 15 and LXR ag 2 inactive.
For CCC(N=c1cc(-c2ccc(OC)cc2)oc2ccc(C)cc12)C(=O)O (stereo not given) the results were AHR act inactive, DAX1 inh-1 3.9, hcDAF12 agonist inactive, hgDAF12 agonist 14, ssDAF12 agonist inactive, DAX1 inh-2 inactive, hgDAF12 conf 13 and LXR ag 2 inactive.
For Cc1ccc2cc(C)c(SCC(=O)Nc3cc(C)on3)nc2c1 the results were AHR act inactive, DAX1 inh-1 inactive, hcDAF12 agonist inactive, hgDAF12 agonist inactive, ssDAF12 agonist inactive and DAX1 inh-2 inactive.
Fc1ccc(NC(=S)Nc2ccccc2OC(F)F)cc1Cl was read as AHR act inactive, DAX1 inh-1 inactive, hcDAF12 agonist inactive, hgDAF12 agonist inactive, ssDAF12 agonist inactive and DAX1 inh-2 inactive.
For Cc1ccc(NC(=S)NNC(=O)c2nn(C)c(C)c2Cl)cc1 the results were AHR act inactive, DAX1 inh-1 inactive, hcDAF12 agonist inactive, hgDAF12 agonist 15.8, ssDAF12 agonist inactive, DAX1 inh-2 6.5, hgDAF12 conf inactive and LXR ag 2 inactive.
`Cc1ccc(NC(=O)/C=C/c2ccc3c(c2)OCO3)nc1` gave AHR act inactive, DAX1 inh-1 inactive, hcDAF12 agonist inactive, hgDAF12 agonist 16.7, ssDAF12 agonist inactive, DAX1 inh-2 inactive, hgDAF12 conf 13.1 and LXR ag 2 inactive.
CC1CCCCN1S(=O)(=O)c1ccc(S(=O)(=O)N2CCN(C)CC2)cc1 (stereo not given) was read as AHR act inactive, DAX1 inh-1 inactive, hcDAF12 agonist inactive, hgDAF12 agonist inactive, ssDAF12 agonist inactive and DAX1 inh-2 inactive.
Cc1cc2nc(-c3ccc(SCC(=O)Nc4ccc(S(=O)(=O)NC5CC5)cc4)nc3)[nH]c2cc1C was read as AHR act inactive, DAX1 inh-1 4.5, hcDAF12 agonist 5.6, hgDAF12 agonist 16, ssDAF12 agonist 1.2, DAX1 inh-2 inactive, hgDAF12 conf 17 and LXR ag 2 inactive.
Cn1cc(-c2ccc(Cl)cc2)cc(C#N)c1=O was read as AHR act inactive, DAX1 inh-1 inactive, hcDAF12 agonist inactive, hgDAF12 agonist inactive, ssDAF12 agonist inactive and DAX1 inh-2 inactive.
c1ccc(CCSc2nccn2-c2ccccc2)cc1 was read as AHR act inactive, DAX1 inh-1 inactive, hcDAF12 agonist 5.8, hgDAF12 agonist 13.8, ssDAF12 agonist inactive, DAX1 inh-2 inactive, hgDAF12 conf 14.3 and LXR ag 2 inactive.
CCC(/C=N/NC(=O)CCCCC(=O)N/N=C/C(CC)CC)CC was read as AHR act inactive, DAX1 inh-1 inactive, hcDAF12 agonist inactive, hgDAF12 agonist inactive, ssDAF12 agonist inactive and DAX1 inh-2 inactive.
COc1ccc(C=C2NC(=S)NC2=O)cc1 was read as DAX1 inh-1 inactive, hcDAF12 agonist inactive, hgDAF12 agonist inactive, ssDAF12 agonist inactive and DAX1 inh-2 inactive.
`O=C(NC(c1ccc(Cl)cc1)c1ccsc1)C1CCN(Cc2ccc(Oc3ccccc3)cc2)CC1` (stereo not given) gave DAX1 inh-1 inactive, hcDAF12 agonist inactive, hgDAF12 agonist inactive and ssDAF12 agonist inactive.
Screening NNC(=O)c1csc(-c2ncc(C(F)(F)F)cc2Cl)n1 returned AHR act inactive, DAX1 inh-1 inactive, hcDAF12 agonist inactive, hgDAF12 agonist inactive and ssDAF12 agonist inactive.
For c1ccc(CSc2ccc(-c3ccco3)nn2)cc1 the results were AHR act inactive, DAX1 inh-1 inactive, hcDAF12 agonist inactive, hgDAF12 agonist 15.2, ssDAF12 agonist inactive, DAX1 inh-2 inactive, hgDAF12 conf 14.8 and LXR ag 2 inactive.
For COc1ccc(-c2cc(=Nc3c(C)n(C)n(-c4ccccc4)c3=O)c3ccccc3o2)cc1 the results were AHR act inactive, DAX1 inh-1 inactive, hcDAF12 agonist 6.0, hgDAF12 agonist 18.6, ssDAF12 agonist inactive, DAX1 inh-2 5.3, hgDAF12 conf 11.9 and LXR ag 2 inactive.
Screening O=C(O)c1ccc(-c2nc3ccccc3s2)o1 returned AHR act inactive, DAX1 inh-1 inactive, hcDAF12 agonist inactive, hgDAF12 agonist inactive, ssDAF12 agonist inactive and DAX1 inh-2 inactive.
Screening COc1cc(/C=N/NC(=O)c2ccccn2)cc2c1OCO2 returned AHR act inactive, DAX1 inh-1 inactive, hcDAF12 agonist inactive, hgDAF12 agonist 14.5, ssDAF12 agonist inactive, DAX1 inh-2 inactive, hgDAF12 conf inactive and LXR ag 2 inactive.
Screening O=C(COc1ccc2oc(-c3ccccc3)cc(=O)c2c1)Nc1ccccc1 returned AHR act inactive, DAX1 inh-1 inactive, hcDAF12 agonist inactive, hgDAF12 agonist inactive, ssDAF12 agonist inactive and DAX1 inh-2 inactive.
Screening COc1ccccc1OCc1cc(-c2ccccc2)no1 returned AHR act inactive, DAX1 inh-1 3.6, hcDAF12 agonist 5.7, hgDAF12 agonist 14, ssDAF12 agonist inactive, DAX1 inh-2 inactive, hgDAF12 conf 11 and LXR ag 2 inactive.
Screening O=C(Nc1ccc(Cl)cc1Cl)C1=Cc2ccccc2OC1 returned AHR act inactive, DAX1 inh-1 inactive, hcDAF12 agonist inactive, hgDAF12 agonist 14.4, ssDAF12 agonist inactive, DAX1 inh-2 inactive, hgDAF12 conf 17.6 and LXR ag 2 inactive.
